The supplement of paper PMC9135407
Where a name gives a salt, the structure may show the parent alone.

system: primary human hepatic stellate cells (donor 1); test: ACTA2 mRNA fold change vs DMSO (normalised to PSMB2); higher = more ACTA2 expression; settings: 48 h
Procedure: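 Secondary qRT-PCR screen in primary human HSCs (donor 1), 384-well plates, with compounds dispensed in quadruplicate and incubated for 48 h. Cells-to-CT lysates were used for multiplexed TaqMan qPCR of ACTA2 or COL1A1 with PSMB2 as reference. Fold changes versus DMSO come from a linear model (Ct_gene ~ Ct_PSMB2 + plate + chemical). A hit is defined as COL1A1 and ACTA2 FC <0.5 (FDR <0.05) with PSMB2 between 0.2 and 2.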

Structure (SMILES)	ACTA2 mRNA fold change
Clc1ccccc1CNCC1CCC(CNCc2ccccc2Cl)CC1 (stereo not given) (33.3333 µM)	0.0214
Cc1cc(C(=O)Nc2cc(Nc3ccc4c(/C=C/c5ccccn5)n[nH]c4c3)ccc2F)n(C)n1 (33.3333 µM)	0.469
COC(=O)N[C@H](C(=O)N1CCC[C@H]1c1ncc(-c2ccc(-c3ccc(-c4cnc([C@@H]5CCCN5C(=O)[C@@H](NC(=O)OC)C(C)C)[nH]4)cc3)cc2)[nH]1)C(C)C (33.3333 µM)	0.0331
CC(C)(C)c1cc(NC(=O)Nc2ccc(-c3cn4c(n3)sc3cc(OCCN5CCOCC5)ccc34)cc2)no1 [Quizartinib  (AC220)] (11.1 µM)	0.258
NC(N)=NC(=O)c1nc(Cl)c(N2CCCCCC2)nc1N [5-(N,N-hexamethylene)amiloride] (33.3333 µM)	0.0262
CN(C)C/C=C(/c1ccc(Br)cc1)c1cccnc1 [Zimelidine dihydrochloride] (11.1 µM)	0.452
CC(C)NCCCn1c(Sc2cc3c(cc2I)OCO3)nc2c(N)ncnc21 (33.3333 µM)	1.26
CNCCC(Oc1ccc(C(F)(F)F)cc1)c1ccccc1 (stereo not given) [Fluoxetine hydrochloride] (33.3333 µM)	0.0314
CN1CCC(=C2c3ccccc3C=Cc3ccccc32)CC1 [Cyproheptadine] (33.3333 µM)	0.172
COC(=O)C[C@](O)(CCCC(C)(C)O)C(=O)O[C@@H]1C(OC)=C[C@]23CCCN2CCc2cc4c(cc2[C@H]13)OCO4 [Homoharringtonine] (33.3333 µM)	0.0673
